# Laboratory results: the supplement of paper PMC12669032
# Unmarked numbers belong to inactive results.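 How the source made its calls: active = AUC reduced over 20% with Padj below 0.05 in at least 2 of 3 replicates; inactive = otherwise.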
# Tests used:
# Assay in all cases: growth AUC relative to DMSO control (median of replicates) (fraction); higher = more growth (less inhibition), active = hit call of the paper
# Conditions in all cases: 20 µM; 24 h
# Akkermansia muciniphila = system: Akkermansia muciniphila
# Summary of the method: (§1)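 Each value is the median of three biological replicates, grown on separate days, of a gut bacterial monoculture incubated anaerobically at 37 °C in mGAM with 20 µM compound (1% DMSO). Cultures started at OD600 0.05 and were read at OD600 hourly for 24 h, with the minimum OD set to 0. Area under the growth curve was normalised to the plate median of solvent-only wells, or to row and column medians on the industrial chemical plate.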
# Bacteroides caccae = system: Bacteroides caccae
# Summary of the method: as §1
# Bacteroides clarus = system: Bacteroides clarus
# Summary of the method: as §1
# Bacteroides dorei = system: Bacteroides dorei
# Summary of the method: as §1
# Bacteroides stercoris = system: Bacteroides stercoris
# Summary of the method: as §1
# [1] = system: Bacteroides thetaiotaomicron
# Summary of the method: as §1
# Bacteroides uniformis = system: Bacteroides uniformis
# Summary of the method: as §1
# [2] = system: Bifidobacterium longum subsp. longum
# Summary of the method: as §1
# Clostridium difficile = system: Clostridium difficile
# Summary of the method: as §1
# Collinsella aerofaciens = system: Collinsella aerofaciens
# Summary of the method: as §1
# Coprococcus comes = system: Coprococcus comes
# Summary of the method: as §1
# Escherichia coli ED1a = system: Escherichia coli ED1a
# Summary of the method: as §1
# Escherichia coli IAI1 = system: Escherichia coli IAI1
# Summary of the method: as §1
# Eubacterium rectale = system: Eubacterium rectale
# Summary of the method: as §1
# [3] = system: Fusobacterium nucleatum subsp. animalis
# Summary of the method: as §1
# Lactobacillus gasseri = system: Lactobacillus gasseri
# Summary of the method: as §1
# Lactobacillus paracasei = system: Lactobacillus paracasei
# Summary of the method: as §1
# Odoribacter splanchnicus = system: Odoribacter splanchnicus
# Summary of the method: as §1
# [4] = system: Parabacteroides distasonis
# Summary of the method: as §1
# Parabacteroides merdae = system: Parabacteroides merdae
# Summary of the method: as §1
SMILES,growth AUC (Akkermansia muciniphila),growth AUC (Bacteroides caccae),growth AUC (Bacteroides clarus),growth AUC (Bacteroides dorei),growth AUC (Bacteroides stercoris),growth AUC [1],growth AUC (Bacteroides uniformis),growth AUC [2],growth AUC (Clostridium difficile),growth AUC (Collinsella aerofaciens),growth AUC (Coprococcus comes),growth AUC (Escherichia coli ED1a),growth AUC (Escherichia coli IAI1),growth AUC (Eubacterium rectale),growth AUC [3],growth AUC (Lactobacillus gasseri),growth AUC (Lactobacillus paracasei),growth AUC (Odoribacter splanchnicus),growth AUC [4],growth AUC (Parabacteroides merdae)
O=C(O)C(F)(F)C(F)(F)C(F)(F)C(F)(F)C(F)(F)C(F)(F)C(F)(F)C(F)(F)F,1.01,1,1.02,1.03,1.08,1.07,1.02,1.03,0.997,0.997,1.01,1.01,1.01,0.99,1,1,1.03,1.07,1.18,1.01
CCc1cccc(C)c1N(C(=O)CCl)[C@@H](C)COC,1.13,0.95,0.99,0.98,1.2,0.975,1,1.03,0.961,0.963,0.976,0.981,1.01,1.06,1.15,0.944,1.01,1.02,1.01,0.938
CCCCCCCCCCCCCN1CC(C)OC(C)C1 (stereo not given),0.931,0.969,1,1.01,1.03,0.993,0.982,0.908,0.923,0.941,0.999,1.01,0.966,0.991,0.964,0.937,1.08,0.984,0.984,0.973
O=C(Nc1ccccc1)Nc1cnns1,0.941,0.868,0.921,0.918,1.04,0.941,1.01,1.03,0.936,0.969,0.971,0.91,0.884,1,0.955,0.925,1.09,0.938,0.94,0.955
CN(C(=O)COc1nc2ccccc2s1)c1ccccc1,1.06,0.925,1.03,0.956,1.26,0.96,0.934,1.12,0.982,1.01,1.01,1.02,0.952,1,1.1,1.13,1.02,0.934,0.948,0.998
O=C(O)c1ccc(=O)[nH]c1,1.06,1.02,1.01,1.02,0.972,0.984,1.01,1,1.01,0.977,0.999,0.99,1.03,0.976,0.982,0.972,0.987,0.985,1.02,0.983
Nc1ncn[nH]1,0.877,1.04,1.01,1.02,0.931,1.01,0.997,1.02,1.01,0.995,0.974,1.02,1.01,0.987,1.1,0.942,0.995,1.03,1.02,0.981
Cc1c(N)cccc1N,0.946,0.969,1.04,1,1.18,0.992,1,1,1,1.04,1.01,0.995,0.981,1.01,1.04,1.01,0.991,0.938,0.995,1.01
CCOP(=S)(Oc1ccc([N+](=O)[O-])cc1)c1ccccc1 (stereo not given),1.06,0.961,1.02,0.972,1.11,1.01,0.919,1.02,1.03,0.996,0.949,1.04,1.05,1.02,1.09,1.04,1.07,1.09,0.947,0.99
C=CCC1=C(C)C(OC(=O)C2C(C=C(C)C)C2(C)C)CC1=O (mixture of isomers),1.05,0.96,1.04,0.962,0.924,0.972,0.936,0.96,0.962,0.941,0.963,0.968,1.01,1.09,1.01,0.818,0.943,1.01,0.771,0.955
CCOC(=O)C(SP(=S)(OC)OC)c1ccccc1 (stereo not given),0.867,0.974,0.933,0.973,0.986,0.938,0.929,1,1.04,1,1.02,0.991,0.976,0.821,0.904,1.05,1.02,0.958,0.746 (active),0.958
ClC1(Cl)C2(Cl)C3(Cl)C4(Cl)C(Cl)(Cl)C5(Cl)C3(Cl)C1(Cl)C5(Cl)C24Cl (stereo not given),0.866,0.966,0.972,1.01,1.06,1,0.937,0.846,1,0.94,0.986,1.03,0.989,0.98,0.997,0.939,0.897,0.982,1.03,0.966
COc1ccc(C(c2ccc(OC)cc2)C(Cl)(Cl)Cl)cc1,0.973,0.92,0.849,0.926,0.49 (active),0.776 (active),0.813,0.926,0.988,0.975,0.978,1.04,0.967,0.882,1.06,1.13,1.02,1,0.938,0.71
COc1cnc(OC)n2nc(NS(=O)(=O)c3c(OCC(F)F)cccc3C(F)(F)F)nc12,0.962,1.03,1.01,0.993,0.991,1.01,1.01,0.994,0.993,0.991,1.01,1.01,1.02,0.954,0.96,1.08,0.965,1.01,1.01,1.01
CC(CCl)OP(=O)(OC(C)CCl)OC(C)CCl (mixture of isomers),1.14,1,0.998,0.973,0.994,1,0.958,1.05,1.02,0.951,0.999,0.973,0.984,1.08,1.08,0.851,1.01,1.01,0.94,0.976
CN=C=S,0.945,1.01,0.977,0.988,1.07,1,1,1.05,1.01,1.02,1,1,1.01,0.972,0.977,0.962,1.04,1.06,1.08,1
CCCN(CCCl)c1c([N+](=O)[O-])cc(C(F)(F)F)cc1[N+](=O)[O-],1.01,0.977,0.95,0.94,0.93,0.918,0.927,1.07,0.995,0.961,0.914,0.983,0.987,0.942,1.05,0.875,1.06,1.13,0.962,0.955
